In the supplement of paper PMC6555819:

How the values were obtained:
Test in all cases: PBM binding z-score (relative to random genomic background probes); higher = stronger binding; sequences stand for … in GC…GCGATTGACAGCGTAGAATGAAGG
[1] = test system: FXR:RXRa (NR concentration 270 nM, RXRa partner concentration 90 nM)
In short: (§1)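 Binding z-scores take random background probes as their reference. They come from custom Agilent 4×180K protein-binding microarrays incubated 1 h with ligand-free nuclear receptor dimers, with antibodies against each partner (one per run) detecting binding. Scanned fluorescence was regression-normalized.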

[2] = test system: LXRa:RXRa (NR concentration 270 nM, RXRa partner concentration 90 nM)
In short: as §1

[3] = test system: LXRa homodimer (NR concentration 270 nM)
In short: as §1

[4] = test system: LXRb:RXRa (NR concentration 270 nM, RXRa partner concentration 90 nM)
In short: as §1

[5] = test system: LXRb homodimer (NR concentration 270 nM)
In short: as §1

[6] = test system: PPARa:RXRa (NR concentration 270 nM, RXRa partner concentration 90 nM)
In short: as §1

[7] = test system: PPARg:RXRa (NR concentration 180 nM, RXRa partner concentration 90 nM)
In short: as §1

[8] = test system: PPARg:RXRa 270nM:90nM, anti-RXR (NR concentration 270 nM, RXRa partner concentration 90 nM)
In short: as §1

[9] = test system: PPARg:RXRa 30nM:10nM, anti-RXR (NR concentration 30 nM, RXRa partner concentration 10 nM)
In short: as §1

[10] = test system: PPARg:RXRa 90nM:30nM, anti-RXR (NR concentration 90 nM, RXRa partner concentration 30 nM)
In short: as §1

[11] = test system: PPARg:RXRa DBDmut IVT, anti-RXR (DBD mutation: RXRa K156A/R161A, NR concentration 270 nM, RXRa partner concentration 90 nM)
In short: as §1

[12] = test system: PPARg:RXRa IVT, anti-PPARg (NR concentration 270 nM, RXRa partner concentration 90 nM)
In short: as §1

[13] = test system: PPARg DBDmut:RXRa IVT, anti-PPARg (DBD mutation: PPARg1 K132A/R137A, NR concentration 270 nM, RXRa partner concentration 90 nM)
In short: as §1

[14] = test system: PPARg DBDmut IVT, anti-PPARg (DBD mutation: PPARg1 K132A/R137A, NR concentration 270 nM)
In short: as §1

[15] = test system: PPARg homodimer (NR concentration 180 nM)
In short: as §1

[16] = test system: PXR:RXRa (NR concentration 270 nM, RXRa partner concentration 90 nM)
In short: as §1

[17] = test system: PXR homodimer (NR concentration 270 nM)
In short: as §1

[18] = test system: RARa:RXR (NR concentration 270 nM, RXRa partner concentration 90 nM)
In short: as §1

[19] = test system: RARa homodimer (NR concentration 270 nM)
In short: as §1

[20] = test system: RARb:RXRa (NR concentration 270 nM, RXRa partner concentration 90 nM)
In short: as §1

Sequence	PBM binding z-score [1]	PBM binding z-score [2]	PBM binding z-score [3]	PBM binding z-score [4]	PBM binding z-score [5]	PBM binding z-score [6]	PBM binding z-score [7]	PBM binding z-score [8]	PBM binding z-score [9]	PBM binding z-score [10]	PBM binding z-score [11]	PBM binding z-score [12]	PBM binding z-score [13]	PBM binding z-score [14]	PBM binding z-score [15]	PBM binding z-score [16]	PBM binding z-score [17]	PBM binding z-score [18]	PBM binding z-score [19]	PBM binding z-score [20]
CCGCCTGGGGCAAGGTTACCATAACGCACAGCCA	0.284	0.783	-0.315	0.56	-1.07	1.21	0.654	0.637	-0.339	0.253	-0.567	0.525	-0.637	-1.46	0.471	0.34	-0.119	0.916	-0.239	1.61
CCTAGTTGGTCCGGAGGTCACACACCGGATATGA	3.5	3.34	2.47	3.37	0.577	3.61	2.4	3.54	1.51	3.05	0.0727	1.77	-0.285	0.613	2.74	4.13	1.54	4.43	1.45	3.47
ATCGAAAGGTCGACGAGGTGAGTGTACACCGTTT	4.72	3.35	0.236	2.78	0.198	4.42	2.9	3.72	1.14	2.63	1.06	2.45	1.21	0.365	1.48	3.37	1.03	3.93	0.268	3.89
GCTTACGGGTCAGAGGTTATAGCATGAATAGAAT	5.2	3.46	0.404	3.77	0.261	5.92	9.08	7.82	6.2	8.57	2.54	4.73	0.344	0.535	2.65	3.89	0.491	5.92	0.521	3.58
CGAACAAGGGCATGAGTTGATAGCAAATGCCGAT	-0.0162	0.00346	-0.221	-0.134	-0.495	0.425	0.963	0.765	0.259	0.196	1.66	0.813	-0.522	-0.153	0.0917	-0.0332	-0.184	-0.0493	0.0122	2.02
ATCTCTAGGTATCAAGTTCAGTGAAAGAGAGGAC	0.749	0.772	0.719	0.674	1.24	0.806	0.577	1.44	0.214	1.15	0.507	1.03	1.04	1.12	0.949	1.05	2.18	0.725	1.18	1.59
GCGACTGGGGCATCAGCAGGTTAGCATAACTTAA	-0.723	-0.775	-0.738	0.063	-1.51	0.705	0.575	0.572	-0.512	0.0276	3.62	2.57	-1.06	-1.09	-0.262	-0.392	-0.845	-0.492	-0.942	0.511
TCTTGTAAATCAATAGAGGTTAAGAAAGTGCGCT	0.793	3.32	0.658	1.86	0.26	1.86	0.0624	1.82	3.77	2.44	2.07	0.72	0.946	0.876	0.652	2.65	0.467	1.72	0.812	1.13
CGAACTAGGTCCGAACAGGACAGTGAAGGATGAT	-0.542	-0.905	-0.619	-1	-0.811	-1.03	0.576	-0.558	-0.414	-0.784	1.53	0.592	-1.02	-0.172	-1.32	-0.715	-0.581	-0.746	-0.281	-0.345
CGAACTAGGTCAGAACAGGACAGAGAAGGATGAT	1.6	0.878	0.159	0.278	-0.292	2.94	5.04	4.26	1.71	3.03	7.13	7.18	1.45	0.658	0.782	0.74	0.047	0.515	0.919	2.88
CCTACTGGGCTAAAGGTCATTGATTCCAATGCTC	4.68	4.85	4.14	4.48	0.6	6.09	11.2	9.38	9.13	10.4	4.37	6.31	-0.17	-0.112	4.02	4.97	1.35	5.44	0.872	4.26
ATATGTAGGTTATCGGGTTATTCAGTTTGCGCAT	1.49	1.81	1.11	2.23	1.29	3.81	6.03	4.99	2.41	4.37	7.05	7.32	2.24	2.13	2.36	1.88	1.38	1.79	2.46	1.11
TTACCAAGGGGAGCTGAGGTCGTTGATCCAACTC	1.8	0.173	-0.107	0.623	-0.398	0.818	-0.207	0.37	0.187	-0.00393	0.0938	0.219	-0.939	-0.633	-0.405	2.35	0.544	1.03	-0.882	0.604
ACAGACAGTTGAGTGAAGGTAACTCAGCTGGACG	0.127	-0.141	-0.198	-0.473	-0.26	-0.127	0.557	-0.26	-0.0499	-0.284	-0.279	0.038	-0.108	-0.693	-0.3	-0.386	-0.571	-0.397	-0.00601	-0.0285
TAGCCTAGGTCCTGCGGGCCAGTATAGTGTCGGC	-1.69	-1.08	-1.14	-1.49	-1.06	-1.2	-0.732	-0.789	-0.922	-1.13	-1.61	-0.181	-1.11	-0.969	-1.72	-0.971	-1.03	-0.898	-1.52	-0.954
CGAACGAGGGCATGGGTTGATAGCAAATGCCGAT	0.548	0.397	-0.228	0.329	-0.69	2.01	3.1	3.6	1.43	3.25	2.5	2.69	-0.338	0.301	0.704	0.517	0.232	0.938	-0.224	2.05
CAAACTAGGTGACAGAGGTCAAAGTCCGTGCGTA	4.84	5.47	4.88	5	1.14	5.75	7.83	6.75	4.75	6.85	8	8.03	1.36	0.411	2.02	5.61	2.31	5.38	1.29	4.12
ATCTCTAGGTAAAGTTCAGAGAAAGATCGATAGA	1.31	1.89	1.72	1.3	0.639	2.4	3.54	4.66	2.76	4.68	2.15	2.79	1.18	0.787	2.17	2.04	1.86	1.25	1.48	2.51
CCTCCGAGGACAGAAGGTCAGAGCTGTCCGCTTT	1.46	1.7	0.408	1.37	-0.149	1.89	-0.0299	0.869	-0.46	0.274	-0.16	0.312	-1.35	-1.76	2.39	1.76	0.0922	2.49	1.09	3.23
ATCTCTAGGTAACCAAGTTCAGTCAATGCCGAAC	0.839	1.13	1.15	1.16	0.769	1.56	0.836	0.815	0.185	0.74	4.07	3.07	0.988	0.947	1.23	2.3	2.93	1.03	1.01	1.34
CCGGGTAGGTTATGGGGCATTCAGGCAACGGTGA	0.235	0.484	0.0736	0.904	-0.348	1.54	2.18	3.16	0.788	2.58	0.0778	1.73	-0.642	-0.773	0.724	0.144	0.122	0.51	0.0053	1.1
GTACTAAGGTGAATAGGTCGTTGATGAGTAGGCG	1.68	1.21	0.221	0.926	0.00742	2.75	1.77	2.5	0.778	1.53	2.8	3.12	0.603	0.0798	1.34	1.22	0.545	2.45	1.14	2.62
CCTTACGGGTCAAGGTTATAGCGCGGGTGGTACG	5.55	3.66	0.129	2.75	0.134	5.04	4.54	4.41	1.73	3.35	2.04	3.57	-0.278	0.175	1.9	3.27	-0.0779	3.94	0.367	4.29
CCTACCAGGCCAGGGTCACTCAAGCATTTCGCTT	2.09	1.56	-0.206	2.18	-0.678	2.88	0.899	1.61	-0.554	0.539	-0.315	1.13	-1.07	-1.26	1.75	2.39	0.0777	2.79	0.657	2.65
TCTGCTAGGTAAACGATGGTCAGCTAATCTGCTA	-0.588	-0.334	-0.988	-0.606	-1.07	-0.0928	-0.293	0.636	1.68	1.22	1.06	0.192	-0.37	-0.397	-1.72	-0.369	-0.821	-0.233	-1.63	-0.0745
TCTCGGAGGACACGTAAGGTCAGAGCTCGACATC	2.43	3.03	1.46	2.1	-0.238	2.29	0.563	1.42	1.78	1.58	1.32	0.521	0.00634	-0.877	1.75	3.15	0.734	3.13	0.0447	3.41
CCAGACAGGTGAGAAGGTAACTGAGCCTCGATTA	-0.0558	-0.104	-0.12	-0.102	-0.691	0.592	0.397	0.61	-0.11	0.193	0.955	0.477	-0.278	-0.535	0.591	-0.214	0.124	0.14	0.118	0.396
CCGACTGGGGCAGAACGGTTACCATACCATCCGG	-0.431	-0.676	-0.691	-0.711	-1.24	-0.574	0.748	-0.447	-0.36	-1.03	1.2	0.551	-1.28	-1.18	-0.513	-0.96	-0.492	-0.872	-0.367	0.227
ACTAGCAGGCCAAGTTTGGGTCACTCACACAAAG	0.272	0.288	-0.0849	0.693	-0.282	1.41	0.507	0.233	-0.397	-0.0603	0.874	1.38	-1.02	0.437	0.553	0.973	0.229	1.62	-0.272	2.06
